Results as given in PubChem BioAssay (NCATS).
“And” between values parts separate entries of the source, which are not always exact repeats. Identical values can stand only once. Inconclusive results are not listed. The source made the active and inactive calls. Calls come from the whole dose curve; as a rule, active = well fitted activation curve with a large enough effect; inconclusive = small, poorly fitted or top-dose-only effect; inactive = no such curve, though single readings can be large or run the other way.

target: Cellular tumor antigen p53 (Homo sapiens) (UniProt P04637); test: Primary qHTS for small molecule compounds that upregulate eGFP-tagged delta133p53alpha (in N-terminal) cells. (AID 2060322); settings: NCI-H358 eGFP-delta133p53alpha fluorescence, 24 h; activation: hits give high values; note: nearly all actives have a fitted effect of over 75% in size;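 for activation: cells pre-induced with doxycycline then dosed without doxycycline; series mostly up to about 56 µM; 0% = DMSO vehicle and 100% = reference activator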
Sequence (P04637 whole entry, looked up): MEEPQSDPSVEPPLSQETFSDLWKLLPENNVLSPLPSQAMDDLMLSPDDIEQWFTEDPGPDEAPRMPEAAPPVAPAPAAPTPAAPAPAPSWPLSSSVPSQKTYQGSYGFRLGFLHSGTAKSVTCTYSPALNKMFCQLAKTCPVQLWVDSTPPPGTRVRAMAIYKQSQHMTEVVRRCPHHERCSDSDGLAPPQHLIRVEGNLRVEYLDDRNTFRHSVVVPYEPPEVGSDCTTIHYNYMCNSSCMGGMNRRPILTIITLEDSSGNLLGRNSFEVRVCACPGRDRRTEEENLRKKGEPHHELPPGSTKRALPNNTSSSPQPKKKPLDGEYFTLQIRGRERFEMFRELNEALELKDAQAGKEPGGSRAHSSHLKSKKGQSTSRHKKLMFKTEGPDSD
How it was run: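 NCI-H358 cells pre-induced 24 h with 10 ng/ml doxycycline for eGFP-delta133p53alpha, plated dox-free and exposed 24 h at 37C to titrated compounds. Fixed, Hoechst-stained; gated GFP peak intensity by laser scanning cytometry, normalized to DMSO (0%) and 57.5 uM 5-azacytidine (100%).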
Potency is the fitted concentration of half-maximal effect.

SMILES | activation | Potency
COc1ccc(C2C(=O)c3ccccc3C2=O)cc1 | -15.9% (inactive) | 
CCN(CC)CCOC(=O)C1(c2ccccc2)CCCC1 | 3.35% (inactive) | 
CCCCCCCCCCCCCCCC[N+](C)(C)CCN(Cc1ccc(OC)cc1)c1ncccn1 |  | 34.7 µM (active)
N=C(N)N | 7.34% (inactive) | 
CC(C)=CCC/C(C)=C/CC/C(C)=C/C(=O)OCC(=O)[C@@]1(O)CC[C@H]2[C@@H]3CCC4=CC(=O)C=C[C@]4(C)[C@H]3[C@@H](O)C[C@@]21C | -21.8% (inactive) | 
N#CC(=C(O)c1ccc(Cl)cc1Cl)c1nc2cc(Cl)ccc2c(=O)[nH]1 | 7.18% (inactive) | 
CC(C)OP(=O)(CP(=O)(OC(C)C)OC(C)C)OC(C)C | -4.18% (inactive) | 
CC(=O)[C@H]1CC[C@H]2[C@@H]3C[C@H](C)C4=CC(=O)CC[C@]4(C)[C@H]3[C@@H](O)C[C@]12C | -15.9% (inactive) | 
CNC(=O)c1ccc(Nc2cc(Nc3ccccc3S(=O)(=O)C(C)C)c3cc[nH]c3n2)nc1 |  | 19.3 µM (active)
CC1=C(CO)C(=O)O[C@@H]([C@@H](C)[C@H]2CC[C@H]3[C@@H]4C[C@H]5O[C@]56[C@@H](O)C=CC(=O)[C@]6(C)[C@@H]4CC[C@]23C)C1 |  | 3.85 µM (active)
NC(N)=Nc1nc(CSCCC(N)=NS(N)(=O)=O)cs1 | 11% (inactive) | 
CN(CC=CC#CC(C)(C)C)Cc1cccc2ccccc12 | 36.7% (inactive) | 
NCC(=O)O | 13% (inactive) | 
CO[C@H]1/C=C\O[C@@]2(C)Oc3c(C)c(O)c4c(O)c(c(C=NN5CCN(C6CCCC6)CC5)c(O)c4c3C2=O)NC(=O)C(C)=CC=C[C@H](C)[C@H](O)[C@@H](C)[C@@H](O)[C@@H](C)[C@H](OC(C)=O)[C@H]1C |  | 24.3 µM (active)
O=C1NC(=O)C(=Cc2ccc3nccnc3c2)S1 | -3.42% (inactive) | 
Cc1c[nH]c(C=C2C(=O)Nc3ccccc32)c1CCC(=O)O |  | 24.3 µM (active)
CCCc1ncc(C(=O)O)s1 | -8.37% (inactive) | 
O=C(Nc1ccc(Oc2ccc(Cl)cc2)c(Cl)c1)c1cc(I)cc(I)c1O | -20.9% (inactive) | 
O=C(O)COC(=O)Cc1ccccc1Nc1c(Cl)cccc1Cl | 5.08% (inactive) | 
CNC(=O)[C@H](CC1=CN=C2C=CCC=C12)NC(=O)[C@@H](CC(=O)NO)CC(C)C | 3.1% (inactive) | 

SMILES | activation | Potency
O=C1Nc2ccc(I)cc2C1=Cc1cc(Br)c(O)c(Br)c1 |  | 24.3 µM (active)
CCC[C@H](N[C@@H](C)C(=O)N1[C@H](C(=O)O)C[C@@H]2CCCC[C@@H]21)C(=O)OCC | -15.3% (inactive) | 
OC1(c2ccc(Cl)cc2)CCNCC1 | -8.47% (inactive) | 
OCC(O)CS (stereo not given) | -8.47% (inactive) | 
CC(C(=O)O)c1ccc2c(c1)Cc1cccnc1O2 (stereo not given) | -30.1% (inactive) | 
Cc1ncc(CO)c(CN)c1O | 16.4% (inactive) | 
O=c1[nH]c(=O)n([C@H]2C[C@@H](O)[C@@H](CO)O2)cc1C=CBr | 11.1% (inactive) | 
Nc1ccc2c(c1)CN1C(=O)c3ccccc3C1=N2 |  | 0.0601 µM (active)
O=c1cc(CO)occ1O | -9.6% (inactive) | 
O=C1C(Cl)=C(N2CCOCC2)C(=O)N1c1ccc(Cl)c(Cl)c1 | -1% (inactive) | 
CN(C)CCOC(c1ccccc1)c1ccc(Br)cc1 (stereo not given) | -6.21% (inactive) | 
CC(=O)N1CCN(c2ccc(OCc3nn(C)c(C)c3-c3cccc4c(CCCOc5cccc6ccccc56)c(C(=O)O)n(Cc5cccnc5)c34)cc2)CC1 | 22.3% (inactive) | 
N[C@@H](C(=O)N[C@@H]1C(=O)N2C(C(=O)O)=C(Cl)CS[C@H]12)c1ccccc1 | -19.2% (inactive) and 26.9% (inactive) | 
Cc1ccc(-c2ccccc2C#N)cc1 | -11.9% (inactive) | 
C=C1C(=CC=C2CCC[C@]3(C)[C@@H]([C@H](C)CCCC(C)(C)O)CC[C@@H]23)C[C@@H](O)C[C@@H]1O | -4.26% (inactive) | 
CCOC(=O)c1cccc(N)c1 | -1.67% (inactive) | 
CN1CCN(C2=Nc3ccccc3Sc3ccc(Cl)cc32)CC1 | 15.3% (inactive) | 
CC(=O)OCC[N+](C)(C)C | 15.3% (inactive) | 
N#C/C(=C1\SCC(c2ccccc2Cl)S1)n1ccnc1 (stereo not given) | 5.08% (inactive) | 
CCn1cc(C(=O)O)c(=O)c2cc(F)c(N3CCNCC3)nc21 | -2.51% (inactive) and 26.4% (inactive) | 
